Assay results reported in PubChem BioAssay AID2685 (National Center for Advancing Translational Sciences (NCATS), 2010).
Among all 320,000 compounds or so, about 2,100 (0.66%) were called active. Inconclusive results (about 53%) are left out. The sample holds actives, similar compounds and a random draw of the others, so the mix is not that of the screen. Calls follow the shape of the dose curve; as a rule, active = well fitted inhibition curve with a large enough effect in the signal ratio, with a control signal flat (not every such curve was filed as active); inconclusive = small, poorly fitted or top-dose-only effect, or effect the other way, or a change in a side signal; inactive = flat fitted curve, though single readings scatter; the % refers to the signal ratio.

Test: qHTS Assay for Lipid Storage Modulators in Drosophila S3 Cells;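 as to cell number change: cells counted by Cell Tracker Red CMTPX staining in the red channel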; as to lipid storage change, negative = inhibition: % is scaled to controls: 0 for no effect and ±100 for the full control effect
Conditions: BODIPY lipid droplet fluorescence, 18-24 h, cells fed with added oleic acid; cell number change: measured here: cell count max response; series mostly up to 46.1 µM; lipid storage change, negative = inhibition: at the top concentration
In short: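 Drosophila S3 cells loaded with oleic acid (400 uM, as added) and compounds at several concentrations; lipid droplets imaged by 488-nm laser-scanning cytometry, 500–530 nm intensity and object ratio to cell channel. Percent activity normalized to 20 uM Triacsin C.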
Potency is read from the fitted curve at half-maximal effect.

Question: Which “lipid storage change, negative = inhibition” value does the source give for `OCCCNc1ncnc2oc(-c3ccccc3)c(-c3ccccc3)c12` here?
Answer: -4.49% (inactive)

Question: And the cell number change?
Answer: 13.3%

Question: For `COC(=O)/C=C1/SC(=Nc2ccc(Cl)c(Cl)c2)NC1=O`, which “lipid storage change, negative = inhibition” value is on record?
Answer: 19.2% (inactive)

Question: What about the cell number change of the same compound?
Answer: 7.13%

Question: With `O=C1NC2c3ccccc3CC2O1` (centres undefined) as the compound, how does the “outcome” value read?
Answer: inactive

Question: And the cell number change?
Answer: 17.5%

Question: Which “lipid storage change, negative = inhibition” value does the source give for `Cc1cc(C)cc(OCCCCn2cncn2)c1` here?
Answer: 15.5% (inactive)

Question: What about the cell number change of the same compound?
Answer: 7.77%

Question: Which Potency does the source give for `O=C(Nc1ccccn1)c1ccc([N+](=O)[O-])o1` here?
Answer: 20.6 µM (active)

Question: And the cell number change?
Answer: -6.3%

Question: Which “outcome” value does the source give for `COc1ccc(C(=S)N2CCOCC2)cc1OC(=O)c1ccccc1Cl` here?
Answer: inactive

Question: What about the cell number change of the same compound?
Answer: 11.8%

Question: What does the source list for `COc1ccc(CCN(Cc2ccc(C(C)C)cc2)S(=O)(=O)c2ccc(S(=O)(=O)N(C)C)cc2)cc1OC`?
Answer: lipid storage change, negative = inhibition: 0.0067% (inactive); cell number change: -3.06%

Question: Which “lipid storage change, negative = inhibition” value does the source give for `COc1cccc(NC(=O)Nc2ccc3c(c2)nc(C)n3C)c1` here?
Answer: 1.42% (inactive)

Question: What about the cell number change of the same compound?
Answer: -12.3%

Question: For `Cc1ccc(OCc2cc(C(=O)N(C)Cc3cnn(-c4ccccc4C)c3)no2)cn1`, which Potency is on record?
Answer: 23.1 µM (active)

Question: What about the cell number change of the same compound?
Answer: -11.8%

Question: For `S=c1[nH]nc(-c2cccs2)n1/N=C/c1cn(-c2ccccc2)nc1-c1ccccc1`, which “lipid storage change, negative = inhibition” value is on record?
Answer: -0.402% (inactive)

Question: What about the cell number change of the same compound?
Answer: -2.97%

Question: With `C[N+]1(CCC(=O)c2ccccc2)CCCCC1` as the compound, how does the “lipid storage change, negative = inhibition” value read?
Answer: -1.35% (inactive)

Question: And the cell number change?
Answer: 3.5%

Question: Which results are given for `Nc1nonc1C(=O)N/N=C/c1ccc(Br)o1`?
Answer: lipid storage change, negative = inhibition: -2.4% (inactive); cell number change: 5.25%

Question: Which “lipid storage change, negative = inhibition” value does the source give for `CCCCS(=O)(=O)N1CCC(C(=O)NCC2CCCO2)CC1` (centres undefined) here?
Answer: 0.205% (inactive)

Question: And the cell number change?
Answer: 5.96%

Question: With `CC1=CC(C)C2C(=O)N(CCC[N+](C)(C)C)C(=O)C2C1` (centres undefined) as the compound, how does the “lipid storage change, negative = inhibition” value read?
Answer: -2.26% (inactive)

Question: What about the cell number change of the same compound?
Answer: 2.72%

Question: With `CCn1c(=O)c2sccc2n2c(CCCC(=O)N3CCN(c4ccccn4)CC3)nnc12` as the compound, how does the Potency read?
Answer: 23.1 µM (active)

Question: And the cell number change?
Answer: -5.66%

Question: What does the source list for `COc1ccc(C2=CC(=O)C[C@H](c3ccc(F)cc3)C2)cc1OC`?
Answer: lipid storage change, negative = inhibition: -2.63% (inactive); cell number change: -2.7%

Question: For `COc1ccc(S(=O)(=O)N(C)c2ccc(C(=O)N3CCCCC3)cc2)cc1OC`, which “lipid storage change, negative = inhibition” value is on record?
Answer: 6.04% (inactive)

Question: And the cell number change?
Answer: 2.05%

Question: Which “lipid storage change, negative = inhibition” value does the source give for `CCOc1ccc(N2C(=O)C3ON(c4ccccc4)C(c4ccco4)C3C2=O)cc1` (centres undefined) here?
Answer: -14.5% (inactive)

Question: And the cell number change?
Answer: -16.3%

Question: With `NC(=O)c1ccc(Oc2ccc3c(c2)CCC3)c([N+](=O)[O-])c1` as the compound, how does the Potency read?
Answer: 2.91 µM (active)

Question: What about the cell number change of the same compound?
Answer: -16.2%

Question: For `O=C(Cc1ccccc1)NN1C(=O)C2C3C=CC([C@@H]2C1=O)C31CC1` (some centres undefined), which “lipid storage change, negative = inhibition” value is on record?
Answer: -2.59% (inactive)

Question: And the cell number change?
Answer: -3.77%

Question: What does the source list for `Cc1ncc(CO)c(/C=N/NC(=O)c2ccc(O)cc2)c1O`?
Answer: lipid storage change, negative = inhibition: -1.92% (inactive); cell number change: 19.8%

Question: With `C/C(=N\Nc1nccnc1Cl)c1ccc([N+](=O)[O-])cc1` as the compound, how does the “lipid storage change, negative = inhibition” value read?
Answer: -8.27% (inactive)

Question: And the cell number change?
Answer: -11.4%

Question: Which “lipid storage change, negative = inhibition” value does the source give for `CCOc1c([N+](=O)[O-])cc2c(C)c(C(=O)N3CCN(C)CC3)oc2c1OCC` here?
Answer: 15.5% (inactive)

Question: What about the cell number change of the same compound?
Answer: -1.04%

Question: Which results are given for `CCN1C(=O)[C@@H]2[C@@H](c3ccc(-c4ccc(F)cc4)cc3)N3CCC[C@@]3(C(=O)OC)[C@@H]2C1=O`?
Answer: lipid storage change, negative = inhibition: 6.74% (inactive); cell number change: -18.3%

Question: Which Potency does the source give for `COc1ccc(CCNC(=O)CCCn2c(=O)c3cccn3c3cccnc32)c(OC)c1` here?
Answer: 16.4 µM (active)

Question: What about the cell number change of the same compound?
Answer: -19.3%

Question: With `OCCNc1nc(NCc2ccccc2)c2ccccc2n1` as the compound, how does the “lipid storage change, negative = inhibition” value read?
Answer: -19.2% (inactive)

Question: What about the cell number change of the same compound?
Answer: -3.37%

Question: With `Cn1c(SCC(=O)NCc2ccco2)nnc1-c1ccc(S(=O)(=O)N2CCOCC2)cc1` as the compound, how does the Potency read?
Answer: 5.8 µM (active)

Question: What about the cell number change of the same compound?
Answer: -9.46%

Question: For `COc1cc2c(cc1OC)C(c1ccc([N+](=O)[O-])cc1)NC(=O)C2` (centres undefined), which Potency is on record?
Answer: 6.51 µM (active)

Question: And the cell number change?
Answer: -4.67%

Question: With `CC(C)=C1C2CCC1C1C(=O)N(c3nc(-c4ccc(F)cc4)c(C)s3)C(=O)C21` (centres undefined) as the compound, how does the “lipid storage change, negative = inhibition” value read?
Answer: -1.57% (inactive)

Question: And the cell number change?
Answer: -3.6%

Question: With `CSc1ccc(CN2CCCC(N3CCN(c4ccccc4)CC3)C2)cc1` (centres undefined) as the compound, how does the “lipid storage change, negative = inhibition” value read?
Answer: 12.6% (inactive)

Question: And the cell number change?
Answer: -9.94%

Question: For `CCOC(=O)[C@@H]1[C@H]2COc3ccccc3[C@H]2N2C(=O)N(c3ccc(Cl)cc3)C(=O)[C@]12C`, which “lipid storage change, negative = inhibition” value is on record?
Answer: 17.4% (inactive)

Question: What about the cell number change of the same compound?
Answer: 10.8%

Question: For `CCN(CC)CCn1c2ccccc2c2nc3ccc([N+](=O)[O-])cc3cc21`, which “lipid storage change, negative = inhibition” value is on record?
Answer: 14.4% (inactive)

Question: What about the cell number change of the same compound?
Answer: 8.11%

Question: For `CC(C)c1c(C(=O)N/N=C/c2ccccc2OCc2c(F)cccc2Cl)nnn1-c1nonc1N`, which “outcome” value is on record?
Answer: inactive

Question: For `CC(C)CC(=O)Nc1ccc(C(=O)CN2CCC(C)CC2)cc1`, which “lipid storage change, negative = inhibition” value is on record?
Answer: 6.1% (inactive)

Question: What about the cell number change of the same compound?
Answer: 11.5%

Question: Which “lipid storage change, negative = inhibition” value does the source give for `Cc1c(NC(=O)C(C)N2C(=O)C3CCCCC3C2=O)c(=O)n(-c2ccccc2)n1C` (centres undefined) here?
Answer: -5.56% (inactive)

Question: And the cell number change?
Answer: 9.88%

Question: With `COc1cc(/C=C2\SC(=S)N(CC(=O)O)C2=O)ccc1OS(=O)(=O)c1ccc(C)cc1` as the compound, how does the “outcome” value read?
Answer: inactive

Question: And the cell number change?
Answer: -2.94%

Question: With `CCCCC(=O)Nc1ccc(NC(=O)c2cnccn2)cn1` as the compound, how does the “lipid storage change, negative = inhibition” value read?
Answer: -6.31% (inactive)

Question: What about the cell number change of the same compound?
Answer: 3.06%

Question: Which results are given for `Cc1cc([N+](=O)[O-])nn1CC(=O)NC(C)c1ccccc1` (centres undefined)?
Answer: lipid storage change, negative = inhibition: 8.15% (inactive); cell number change: -17.7%

Question: Which results are given for `O=C(Nc1ccc2c(c1)OCCO2)c1ccc(Cl)c([N+](=O)[O-])c1`?
Answer: Potency: 16.4 µM (active); cell number change: -0.392%

Question: With `COc1cc(OC)cc(C(=O)N(Cc2nc(-c3cccc(C)c3)no2)C(C)C)c1` as the compound, how does the “outcome” value read?
Answer: inactive

Question: For `Cc1cccc(N2CC(C(=O)Nc3ccccc3N3CCCC3)CC2=O)c1C` (centres undefined), which “lipid storage change, negative = inhibition” value is on record?
Answer: 29.9% (inactive)

Question: With `COC(=O)[C@H](CCSC)NC(=O)Nc1ccc(C)c(C)c1` as the compound, how does the Potency read?
Answer: 5.17 µM (active)

Question: And the cell number change?
Answer: -12.2%

Question: For `O=C(NC(Cc1ccccc1)C(=O)O)/C(=C/c1ccco1)NC(=O)c1cccc(Br)c1` (centres undefined), which “outcome” value is on record?
Answer: inactive

Question: What about the cell number change of the same compound?
Answer: -18%

Question: For `O=C(O)c1cc(-c2ccccc2Cl)n(-c2ccccc2)n1`, which “lipid storage change, negative = inhibition” value is on record?
Answer: 3.91% (inactive)

Question: And the cell number change?
Answer: 19.7%

Question: With `CCOC(=O)c1cc(C)sc1NC(=O)CN1CCN(C(=O)c2ccco2)CC1` as the compound, how does the “outcome” value read?
Answer: inactive

Question: What about the cell number change of the same compound?
Answer: 16.2%

Question: For `CCC1=C(OC(=O)N(CC)CC)N2C(=O)OC(=NCc3ccccc3)[C@]2(C)[C@H]2C1=CC[C@H]1C(=O)N(c3ccccc3)C(=O)[C@H]12`, which “lipid storage change, negative = inhibition” value is on record?
Answer: 10.2% (inactive)

Question: What about the cell number change of the same compound?
Answer: 11.7%
